Test [1] is described as follows: qHTS profiling of the MIPE4 collection as inhibitors of Plasmodium falciparum (3D7) proliferation (AID 743344).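 Further: scaled between DMSO vehicle wells and 0.29 µM artemisinin as full inhibition.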 Particulars: P. falciparum 3D7 in erythrocytes, SYBR Green DNA fluorescence, 72 h; at 28.5 µM unless noted. In short, it runs like this: (§1)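 Parasite DNA was quantified by SYBR Green I fluorescence (ex 485, em 535 nm) after overnight lysis in saponin/Triton buffer at room temperature. Cultures at 0.3% parasitemia and 2.5% hematocrit were first exposed to compound for 72 h at 37 C; signals were normalised to artemisinin (0.29 uM) and vehicle wells.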

Test [2] in a line: qHTS profiling of the MIPE4 collection as inhibitors of Plasmodium falciparum (DD2) proliferation (AID 743345). Particulars: P. falciparum Dd2 in erythrocytes, SYBR Green DNA, 72 h; at 28.5 µM unless noted. In a few lines:
as §1

Test [3] in a line: qHTS profiling of the MIPE4 collection as inhibitors of Plasmodium falciparum (DD2) proliferation (Rep 2) (AID 743346). Particulars: P. falciparum Dd2 in erythrocytes, SYBR Green DNA, 72 h; at 28.5 µM unless noted. In a few lines:
as §1

Test [4] is described as follows: qHTS profiling of the MIPE4 collection as inhibitors of Plasmodium falciparum (HB3) proliferation (AID 743347).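 Further: plate controls were DMSO vehicle wells for no effect and artemisinin wells for full effect.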 Particulars: P. falciparum HB3 in erythrocytes, SYBR Green DNA, 72 h; at 28.5 µM unless noted. In short, it runs like this: as §1
Test [5] in a line: High-throughput drug toxicity screening in the BPDCN cell line Gen2.2 (AID 1224824).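 Further: cells exposed to compounds for 48 h before reading.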 Particulars: Gen2.2 BPDCN cells; at 45.8 µM (top of the series) unless noted. In short, it runs like this:
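CellTiter-Glo luminescence read after 48 h compound exposure at 37 C defines viability; percent activity set with DMSO as 100% and bortezomib (9.2 uM final) as 0%. 500 exponentially growing cells per well, RPMI plus 10% FBS.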

Test [6] is described as follows: qHTS assay for measurement of the activity of small molecule inhibitors on Zika virus induced Caspase-3 activity in human astrocytoma cells (AID 1224859; active means well fitted inhibition curve with a large enough effect;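 further: plate controls were ZIKV-infected untreated cells for no effect and uninfected cells for full effect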). In short, it runs like this: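 Luminescence read-out (Caspase-Glo 3/7, 30 min RT) of caspase activity in SNB-19 cells infected 6 h with ZIKV, 2 FFU/cell, after 1 h compound pretreatment; % inhibition from induction normalised to uninfected (0%) and infected (100%) wells.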

The nature of test [7]: qHTS Screen of the MIPE 4.0 Collection Against Ewings Sarcoma (RDES) (AID 1259252; active means well fitted inhibition curve with a large enough effect; further: nearly all actives have a fitted effect of over 35% in size; further: potency means the concentration at half of the fitted maximal effect). In a few lines: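 Compound titrations go onto adherent log-phase cells 4 h after seeding, incubate 48 h at 37C, then CellTiter-Glo luminescence reports viability relative to DMSO and cell-free controls.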
The nature of test [8]: qHTS assay for measurement of the activity of small molecule inhibitors on Zika virus induced Caspase-3 activity in human iPSC derived neural progenitor cells (hNPCs) (AID 1224857; active means well fitted inhibition curve with a large enough effect; further: % of control where 0% means no effect; nearly all actives have a fitted effect of over 65% in size). In short, it runs like this:
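hNPCs seeded 350 cells/well, cultured 16–20 h; compounds added 1 h before ZIKV (2 FFU/cell), 37 C 6 h. Caspase-Glo 3/7 luminescence after 30 min RT; % inhibition from induction scaled to uninfected (0%) and infected (100%) wells.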

Results filed as inconclusive are left out. Calls of active or inactive are those of the source. Unless noted, how the calls were made is not given here.

Turning to `CC(NCCc1ccc(O)cc1)C(O)c1ccc(O)cc1` (stereo unspecified), the parasite growth, % of DMSO control in test [1] is 85%. The parasite growth remaining, % of DMSO control (lower = more inhibition) in test [2] worked out at 102%. In test [3], this compound showed a parasite growth, % of control (lower = inhibition) of 73.8%. Also, the growth, % of control in test [4] is 96.6%. In test [5], the cell viability, % of control (lower = more cytotoxic) was found to be 91%. Also, the Potency entry in test [6] and in test [7] was “inactive” in each case.
Take `OC1CCC(Nc2ncc3nc(Nc4c(F)cc(F)cc4F)n([C@@H]4CCOC4)c3n2)CC1` (stereo partly specified): the parasite growth, % of DMSO control in test [1] was determined as 38.4%. The parasite growth remaining, % of DMSO control (lower = more inhibition) in test [2] is 84.7%. The parasite growth, % of control (lower = inhibition) in test [3] worked out at 59.6%. The compound also came in with a growth, % of control in test [4] of 43.4%. Besides, the cell viability, % of control (lower = more cytotoxic) in test [5] came out at 62.2%. Moreover, the Potency result in test [8] and in test [6] was “inactive” in each case. The Potency in test [7] was 18.7 µM (active).
`N#Cc1ccc(Oc2ccc3c(c2)COB3O)cc1` gave a parasite growth, % of DMSO control in test [1] of 35.7%. Further, the parasite growth remaining, % of DMSO control (lower = more inhibition) in test [2] is 91.9%. Moreover, the parasite growth, % of control (lower = inhibition) in test [3] was 38.3%. Besides, in test [4], the growth, % of control stood at 24.2%. In addition, the cell viability, % of control (lower = more cytotoxic) in test [5] was 210%. Besides, the Potency result in test [8] and in test [7] was “inactive” each time.
Consider `COc1ccc2c(c1)c(C1=C(c3c[nH]c4ccccc34)C(=O)NC1=O)cn2CCCN(C)C`, for which, in test [1], the parasite growth, % of DMSO control was found to be 5.52%. The parasite growth remaining, % of DMSO control (lower = more inhibition) in test [2] was 8.71%. For the same compound, the parasite growth, % of control (lower = inhibition) in test [3] worked out at 12.5%. In test [4], this compound displayed a growth, % of control of 5.22%. Moreover, the cell viability, % of control (lower = more cytotoxic) in test [5] turned out to be 8.51%. Moreover, the Potency result in test [8] and in test [6] was “inactive” throughout. The Potency in test [7] is 0.0083 µM (active).
For `O=C(c1ccc(C=Cc2n[nH]c3ccccc23)cc1)N1CCNCC1`, the parasite growth, % of DMSO control in test [1] came out at 22.1%. This compound came in with a parasite growth, % of control (lower = inhibition) in test [3] of 22.9%. For the same compound, in test [4], the growth, % of control is 6.97%. In addition, in test [5], the cell viability, % of control (lower = more cytotoxic) amounted to 57.2%. For the same compound, the Potency result in test [8] and in test [6] was “inactive” each time.
`CCCCCOC(=O)Nc1nc(=O)n([C@@H]2O[C@H](C)[C@@H](O)C2O)cc1F` (stereo partly specified): the parasite growth, % of DMSO control in test [1] was 253%. Moreover, the parasite growth remaining, % of DMSO control (lower = more inhibition) in test [2] amounted to 102%. The compound further registered a parasite growth, % of control (lower = inhibition) in test [3] of 83.9%. The growth, % of control in test [4] amounted to 171%. Further, the cell viability, % of control (lower = more cytotoxic) in test [5] turned out to be 124%. For the same compound, the Potency result in test [8], in test [6] and in test [7] was “inactive” each time.
`Cc1ccc2c(c1)C(=O)[C@]1(O)CCN(c3ccccc3)C1=N2` yielded a parasite growth, % of DMSO control in test [1] of 70.4%. The parasite growth, % of control (lower = inhibition) in test [3] was 89.8%. Moreover, the growth, % of control in test [4] amounted to 76.8%. For the same compound, in test [5], the cell viability, % of control (lower = more cytotoxic) was determined as 91%. For the same compound, the Potency result in test [6] was “inactive”.
On to `C=CCc1cccc(C=NNC(=O)CN2CCN(Cc3ccccc3)CC2)c1O`, for which the parasite growth, % of DMSO control in test [1] turned out to be 38.6%. Besides, the parasite growth remaining, % of DMSO control (lower = more inhibition) in test [2] worked out at 23.3%. In addition, in test [4], the growth, % of control was determined as 97.7%. Moreover, the cell viability, % of control (lower = more cytotoxic) in test [5] was found to be 67.9%. The Potency entry in test [8] and in test [6] was “inactive” in each case.
Compound `Nc1nc(Cl)nc2c1ncn2[C@@H]1O[C@H](CO)[C@@H](O)[C@H]1F` showed a parasite growth, % of DMSO control in test [1] of 81.5%. Further, the parasite growth remaining, % of DMSO control (lower = more inhibition) in test [2] came to 97.5%. The compound also gave a parasite growth, % of control (lower = inhibition) in test [3] of 63.9%. Further, the growth, % of control in test [4] is 96.1%. Further, the cell viability, % of control (lower = more cytotoxic) in test [5] was determined as 159%. For the same compound, the Potency entry in test [8] and in test [6] was “inactive” throughout.
The compound `COc1cc([C@H]2Oc3cc([C@H]4Oc5cc(O)cc(O)c5C(=O)[C@H]4O)ccc3O[C@H]2CO)ccc1O` yielded a parasite growth, % of DMSO control in test [1] of 7.9%. Also, the parasite growth remaining, % of DMSO control (lower = more inhibition) in test [2] came to 18.5%. The parasite growth, % of control (lower = inhibition) in test [3] turned out to be 16.1%. The growth, % of control in test [4] is 12.9%. For the same compound, in test [5], the cell viability, % of control (lower = more cytotoxic) was found to be 181%. The Potency entry in test [8] and in test [6] was “inactive” throughout.
For `CN1CCc2c(n(Cc3ccc(C(=O)NO)cc3)c3ccccc23)C1`, the parasite growth, % of DMSO control in test [1] worked out at 5.97%. In addition, the parasite growth remaining, % of DMSO control (lower = more inhibition) in test [2] worked out at 11.6%. This compound also displayed a parasite growth, % of control (lower = inhibition) in test [3] of 9.26%. Moreover, the growth, % of control in test [4] came out at 4.11%. Also, the cell viability, % of control (lower = more cytotoxic) in test [5] amounted to 17.7%. The Potency result in test [8] and in test [6] was “inactive” each time. Also, the Potency in test [7] was 14.8 µM (active).
On to `CC1(C)OC2CC3C4CC(F)C5=CC(=O)C=CC5(C)C4C(O)CC3(C)[C@]2(C(=O)CO)O1` (stereo partly specified), for which the parasite growth, % of DMSO control in test [1] worked out at 52.8%. Also, the parasite growth remaining, % of DMSO control (lower = more inhibition) in test [2] was determined as 89.8%. Besides, in test [3], the parasite growth, % of control (lower = inhibition) came out at 7.06%. In addition, the growth, % of control in test [4] came to 47.9%. The cell viability, % of control (lower = more cytotoxic) in test [5] stood at 77.5%. Further, the Potency result in test [8], in test [6] and in test [7] was “inactive” each time.
`COc1ccc2ccc(=O)oc2c1CC=C(C)C`: the parasite growth remaining, % of DMSO control (lower = more inhibition) in test [2] is 15.6%. In test [3], this compound showed a parasite growth, % of control (lower = inhibition) of 73.4%. For the same compound, the growth, % of control in test [4] came to 80.3%. Moreover, the cell viability, % of control (lower = more cytotoxic) in test [5] stood at 124%. Besides, the Potency entry in test [8] and in test [6] was “inactive” in each case.

These data come from PubChem BioAssay (NCATS).
